From PubChem
This is one part of a sample in which hits are shown more often than they occur.
G9a block: qHTS Assay for Inhibitors of Histone Lysine Methyltransferase G9a | hit rate 8.8% among 350,000 | Histone-lysine N-methyltransferase EHMT2 (Homo sapiens), Q96KQ7 | AID 504332, 2011 | Potency, µM (top dose mostly 102 µM), usual class: inhibitors | G9a H3K9 monomethylation, AlphaScreen, 2 h; note: nearly all actives have a fitted effect of over 75% in size
Target sequence (Q96KQ7 913-1193 limits assumed): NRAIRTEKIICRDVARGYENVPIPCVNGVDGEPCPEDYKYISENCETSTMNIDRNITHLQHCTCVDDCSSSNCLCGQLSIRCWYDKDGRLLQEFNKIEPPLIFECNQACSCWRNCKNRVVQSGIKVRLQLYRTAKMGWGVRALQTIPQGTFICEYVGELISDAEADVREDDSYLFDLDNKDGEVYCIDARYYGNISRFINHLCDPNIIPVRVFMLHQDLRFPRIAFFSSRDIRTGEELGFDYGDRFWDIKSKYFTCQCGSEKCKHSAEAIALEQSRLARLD
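Enzyme 20 nM + cpd, 15 min RT; add b-H3K9 pep 500 nM / SAM 20 uM; 2 h RT; anti-H3K9me1 Ab 0.5 ug/mL + SA donor / anti-rabbit acceptor beads 20 ug/mL each, 10 min; AlphaScreen read.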
VDR inhibitor: Inhibitors of the vitamin D receptor (VDR): qHTS; Vitamin D3 receptor (Homo sapiens), P11473; VDR-SRC2-3 peptide fluorescence polarization, 2 h; Potency, µM, usual class: inhibitors; hit rate 0.93% among 400,000
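Measured by FP: displacement of SRC2-3 coactivator peptide from VDR by library compounds, following a two-hour ambient incubation.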
GRP78 ERSR act: qHTS for Inducers of the Endoplasmic Reticulum Stress Response (ERSR) in Human Glioma: qHTS; U87-MG GRP78 promoter luciferase reporter, 16 h; Potency, µM, hits mostly activators; hit rate 0.02% among 420,000; note: series mostly up to about 76 µM; nearly all actives have a fitted effect of over 35% in size
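Stably transfected U87-MG human glioma cells carrying a GRP78-based luminescent sensor were seeded at 1000 cells/well, pin-dosed with compounds and incubated 16 h. Luciferase reagent was then added, and end-point luminescence was read after 10 min at room temperature.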
Sfp inh: qHTS Assay for Inhibitors of Bacillus subtilis Sfp phosphopantetheinyl transferase (PPTase) | Biochemical Sfp PPTase activity, qHTS | Potency, µM, most hits filed as inhibitors | AID 1490, 2009 | hit rate 3.5% among 310,000;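 note: the enzyme is Sfp with the accession as filed and its product quenches rhodamine fluorescence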
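Buffer: 50 mM Hepes-Na pH 7.6, 10 mM MgCl2, 0.01% Nonidet P-40, 0.01% BSA. Enzyme 15 nM, pre-exposed to compound 15 min; substrates then added and fluorescence change tracked over 30 min.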
12-LOX inh: Primary qHTS assay for inhibitors of human arachidonate 12S-lipoxygenase (ALOX12): Round 2; Polyunsaturated fatty acid lipoxygenase ALOX12 (Homo sapiens), P18054; purified 12hLO, xylenol orange hydroperoxide absorbance; Potency, µM (top dose mostly 108 µM), hits mostly inhibitors; hit rate 1.1% among 580,000; AID 1671190, 2021
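Hydroperoxide product was detected by ferrous iron/xylenol orange as the 573 to 405 nm absorbance ratio. Arachidonic acid at 40 uM (final) was turned over for 30 min at room temperature by 150 nM human 12hLO, pH 7.0 Hepes buffer, after 15 min compound preincubation.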
Of the large screens only hits and unclear results are named; the others gave an inactive call. Calls come from the whole dose curve; as a rule, active = well fitted curve in the direction sought with a large enough effect; inconclusive = small, poorly fitted or top-dose-only effect, or another doubt; inactive = no such curve, though single readings can be large; an effect the other way counts as inactive or inconclusive.

CN(C)S(=O)(=O)c1cc(NC2CC(=O)N(c3ccc(F)cc3)C2=O)ccc1Cl (configuration not stated)	G9a block 35µM
O=C1CCCC2=C1C(c1ccc(O)c(O)c1)Nc1ccc3ccccc3c12 (configuration not stated)	none (no result: G9a block, Sfp inh)
Cc1[nH]n(-c2ccccc2)c(=O)c1N=Nc1ccccc1O	G9a block inconclusive, GRP78 ERSR act inconclusive
Oc1cccc(Nc2nc(NCC3CCCO3)c3ccccc3n2)c1 (configuration not stated)	Sfp inh inconclusive (no result: 12-LOX inh)
COc1cccc(CN2C[C@@H](COCC3CC3)[C@H](c3ccncc3)C2)n1	none (no result: G9a block, VDR inhibitor, GRP78 ERSR act, Sfp inh)
Brc1ccccc1Oc1ccc2nnnn2n1	none (no result: G9a block, VDR inhibitor, GRP78 ERSR act, Sfp inh)
CCc1cccc(C)c1NC(=O)Cn1cccc1-c1nc(-c2ccc(OC)c(F)c2)no1	none (no result: G9a block, VDR inhibitor, GRP78 ERSR act, Sfp inh)
COc1cc(O)c2c(c1)C(=O)c1cc(C)cc(O)c1C2=O	VDR inhibitor 22.4µM, 12-LOX inh inconclusive (no result: G9a block)
CN(C(=S)NC(=O)c1ccc(Cl)cc1)C1CCCCC1	G9a block 8.9µM, GRP78 ERSR act inconclusive, Sfp inh 50µM
COc1ccc2c(c1)cc(C(=O)NCc1ccccc1)n2C	none (no result: G9a block, VDR inhibitor, GRP78 ERSR act, Sfp inh)
C=CCN1C(=O)/C(=c2\sc3nc(=O)c(Cc4ccccc4)nn3c2=O)c2ccccc21	VDR inhibitor inconclusive, Sfp inh 13µM, 12-LOX inh inconclusive (no result: G9a block)
CC1CCN(C(=O)/C(=C/c2ccccc2Cl)c2ccccc2)CC1	Sfp inh 79µM
CCn1c(CCCCc2n[nH]c(=S)n2CC)n[nH]c1=S	G9a block 20µM
Cc1oc(-c2ccccc2)cc1C(=O)Nc1ccc2ccccc2c1	Sfp inh 89µM, 12-LOX inh inconclusive
O=C(NNC(=O)C1CC1c1ccccc1)NC1CCCCC1 (configuration not stated)	none (no result: G9a block, VDR inhibitor, GRP78 ERSR act, Sfp inh)
COc1ccc(OC)c(/C=C2\SC(N3CCCC(C)C3)=NC2=O)c1 (configuration not stated)	G9a block 28µM, Sfp inh inconclusive, 12-LOX inh inconclusive
CCCOc1ccc(C(=O)NNC(=S)NC(=O)c2ccccc2[N+](=O)[O-])cc1	12-LOX inh inconclusive
O=C(CCCc1c[nH]c2ccccc12)Nc1cccc2cnccc12	none (no result: G9a block, VDR inhibitor, GRP78 ERSR act, Sfp inh)
C#CC1(O)C(C)CN(C)CC1C (configuration not stated)	none (no result: G9a block, VDR inhibitor, GRP78 ERSR act, Sfp inh)
COc1cc(CNC2CCCC2)cc(OC)c1OC	none
CCOc1cc(-c2nnc(SCC(=O)Nc3ccc(F)c(F)c3)nc2-c2ccc(OC)c(OCC)c2)ccc1OC	G9a block 13µM, 12-LOX inh inconclusive (no result: Sfp inh)
CC(C)OCc1ccccc1CNS(=O)(=O)c1cc(F)cc(F)c1	none (no result: G9a block, VDR inhibitor, GRP78 ERSR act, Sfp inh)
CCOC(=O)c1cnn2c(N)c(C#N)cnc12	G9a block 44.7µM
CCn1c(CN2c3ccccc3Sc3ccccc32)n[nH]c1=S	12-LOX inh 8.9µM (no result: G9a block)
CC1CCC(NC(=O)C2CC(=O)N(c3ccc(Cl)cc3)C2)CC1 (configuration not stated)	G9a block 32µM
CC1=C[C@@H](CN(C)CCO)[C@H](C(C)C)C[C@H]1Cc1nnc(-c2ccc(C)cc2)o1	none (no result: G9a block, VDR inhibitor, GRP78 ERSR act, Sfp inh)
CN1CCN(c2ncc3nc(-c4cn(C)c5ccccc45)c(=O)n(-c4ccccc4)c3n2)CC1	VDR inhibitor inconclusive, 12-LOX inh 6.3µM
O=C1CCN(S(=O)(=O)c2ccccc2)CCCN(C(=O)c2cccc3[nH]ccc23)CCN1	none (no result: G9a block, VDR inhibitor, GRP78 ERSR act, Sfp inh)
Cc1ccc2c(c1)c1c3n2CCN(CCC(=O)O)C3CCC1 (configuration not stated)	G9a block 45µM
COc1cc(NC(=O)c2nccnc2C(=O)O)cc(OC)c1	G9a block 22µM, 12-LOX inh 4.5µM
COC(=O)c1c(C)sc(-c2c(-c3ccc4c(c3)OCCO4)[nH]c3[nH]c(=O)[nH]c(=O)c23)c1O	G9a block 14µM, 12-LOX inh 25µM (no result: GRP78 ERSR act, Sfp inh)
COc1cccc(C2c3cc4c(cc3OC(NNC(N)=O)C2C)OCO4)c1O (configuration not stated)	12-LOX inh 16µM (no result: G9a block, Sfp inh)
CCOC(=O)CSCC(=O)NCc1cccs1	none (no result: G9a block, VDR inhibitor, GRP78 ERSR act, Sfp inh)
O=C(CCCOc1ccccc1)Nc1ccccc1C(F)(F)F	none
Cc1cnc(NC(=O)C(C)(C)Oc2ccc(Cl)cc2)s1	none (no result: G9a block, VDR inhibitor, GRP78 ERSR act, Sfp inh)
COc1ccc(-c2cn3ccccc3n2)cc1	none
Cc1ccccc1-c1csc(C(O)(c2ccccc2)C(F)(F)F)n1 (configuration not stated)	12-LOX inh 45µM (no result: G9a block, VDR inhibitor, Sfp inh)
CC1CCCC(C)N1C(=O)CNCc1ccc2c(c1)OCO2 (configuration not stated)	G9a block 50µM, 12-LOX inh inconclusive
Cc1cc(C)n(CC(=O)n2nc(C)cc2C)n1	none
COc1cccc(CNc2ccc3c(c2)CCC3)c1	G9a block 14µM, 12-LOX inh inconclusive
CCOc1ccc(N2C(=O)CC(SCCN)C2=O)cc1 (configuration not stated)	G9a block 18µM, Sfp inh inconclusive
COc1ccc(Nc2nc(N3CCN(c4ccccc4)CC3)c3cnn(C)c3n2)c(OC)c1	none (no result: G9a block, VDR inhibitor, GRP78 ERSR act, Sfp inh)
O=C(Nc1ccccc1C(=O)O)c1cccc(S(=O)(=O)Nc2ccc(Br)cc2)c1	12-LOX inh 16µM
